Results reported in the supplement of paper PMC6555819.

Legend:
Assay in all cases: PBM binding z-score (relative to random genomic background probes); higher = stronger binding; sequences stand for … in GC…GCGATTGACAGCGTAGAATGAAGG
[1] = test system: FXR:RXRa (NR concentration 270 nM, RXRa partner concentration 90 nM)
Outline: (§1)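 Antibodies against each partner of ligand-free nuclear receptor dimers (one per run) detected binding on custom Agilent 4×180K protein-binding microarrays after 1 h incubation. The double-stranded probes had 34-nt variable regions carrying direct-repeat seeds, single-nucleotide variants, half-site ablations and random human genomic background sequences. Binding z-scores, from regression-normalized fluorescence, use the random background probes as reference.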

[2] = test system: LXRa:RXRa (NR concentration 270 nM, RXRa partner concentration 90 nM)
Outline: as §1

[3] = test system: LXRa homodimer (NR concentration 270 nM)
Outline: as §1

[4] = test system: LXRb:RXRa (NR concentration 270 nM, RXRa partner concentration 90 nM)
Outline: as §1

[5] = test system: LXRb homodimer (NR concentration 270 nM)
Outline: as §1

[6] = test system: PPARa:RXRa (NR concentration 270 nM, RXRa partner concentration 90 nM)
Outline: as §1

[7] = test system: PPARg:RXRa (NR concentration 180 nM, RXRa partner concentration 90 nM)
Outline: as §1

[8] = test system: PPARg:RXRa 270nM:90nM, anti-RXR (NR concentration 270 nM, RXRa partner concentration 90 nM)
Outline: as §1

[9] = test system: PPARg:RXRa 30nM:10nM, anti-RXR (NR concentration 30 nM, RXRa partner concentration 10 nM)
Outline: as §1

[10] = test system: PPARg:RXRa 90nM:30nM, anti-RXR (NR concentration 90 nM, RXRa partner concentration 30 nM)
Outline: as §1

[11] = test system: PPARg:RXRa DBDmut IVT, anti-RXR (DBD mutation: RXRa K156A/R161A, NR concentration 270 nM, RXRa partner concentration 90 nM)
Outline: as §1

[12] = test system: PPARg:RXRa IVT, anti-PPARg (NR concentration 270 nM, RXRa partner concentration 90 nM)
Outline: as §1

[13] = test system: PPARg DBDmut:RXRa IVT, anti-PPARg (DBD mutation: PPARg1 K132A/R137A, NR concentration 270 nM, RXRa partner concentration 90 nM)
Outline: as §1

[14] = test system: PPARg DBDmut IVT, anti-PPARg (DBD mutation: PPARg1 K132A/R137A, NR concentration 270 nM)
Outline: as §1

[15] = test system: PPARg homodimer (NR concentration 180 nM)
Outline: as §1

[16] = test system: PXR:RXRa (NR concentration 270 nM, RXRa partner concentration 90 nM)
Outline: as §1

[17] = test system: PXR homodimer (NR concentration 270 nM)
Outline: as §1

[18] = test system: RARa:RXR (NR concentration 270 nM, RXRa partner concentration 90 nM)
Outline: as §1

[19] = test system: RARa homodimer (NR concentration 270 nM)
Outline: as §1

[20] = test system: RARb:RXRa (NR concentration 270 nM, RXRa partner concentration 90 nM)
Outline: as §1

| Sequence | PBM binding z-score [1] | PBM binding z-score [2] | PBM binding z-score [3] | PBM binding z-score [4] | PBM binding z-score [5] | PBM binding z-score [6] | PBM binding z-score [7] | PBM binding z-score [8] | PBM binding z-score [9] | PBM binding z-score [10] | PBM binding z-score [11] | PBM binding z-score [12] | PBM binding z-score [13] | PBM binding z-score [14] | PBM binding z-score [15] | PBM binding z-score [16] | PBM binding z-score [17] | PBM binding z-score [18] | PBM binding z-score [19] | PBM binding z-score [20] |
| --- | --- | --- | --- | --- | --- | --- | --- | --- | --- | --- | --- | --- | --- | --- | --- | --- | --- | --- | --- | --- |
| ACTATTAGTTGAGACAAGGGCAACCGATAGGTTG | 0.264 | -0.00254 | -0.143 | -0.136 | 0.202 | 0.0106 | 0.795 | 0.412 | 0.214 | 0.411 | -0.102 | 0.38 | 0.684 | 0.362 | 1.21 | 0.594 | 0.47 | 0.553 | 0.821 | 1.17 |
| ACTATTAGTTGAGAAGAGGGCAACCGATAGGTTG | 0.199 | 0.323 | 0.0723 | -0.0222 | 0.248 | 0.44 | 0.56 | 0.246 | 0.12 | 0.365 | 0.072 | 0.463 | 1.02 | 0.853 | 0.882 | 0.779 | 0.445 | 0.623 | 1.19 | 1.32 |
| TCTATTAGTTGATTAGGCCAACCGAAACAGCGGA | 0.75 | 0.591 | 0.444 | 0.663 | 0.882 | 0.722 | 0.22 | 2.07 | 3.98 | 3.02 | 2.31 | 0.958 | 0.847 | 0.784 | 1.2 | 0.477 | 0.547 | 0.834 | 1.24 | 0.707 |
| TCTTCTAGATCAGCAGGTTAAGAAAGCTGGCCAA | 0.108 | 0.0628 | -0.37 | 0.225 | 0.0387 | 0.759 | -0.499 | 1.53 | 2.84 | 2.08 | 1.75 | 0.956 | -0.541 | -0.141 | -0.0964 | 0.0261 | -0.795 | 0.252 | -0.167 | 0.235 |
| TCTTGGAGGACACGAAGGTCAGAGCTTTCCAGAG | 1.51 | 1.47 | 0.0796 | 1.27 | -0.69 | 2.1 | 0.905 | 2.2 | 2.51 | 2.31 | 2.12 | 2.46 | -0.251 | -0.635 | 0.788 | 1.93 | 0.605 | 1.86 | -0.208 | 3.36 |
| GCTGATAGGTCAGGTTGGTCAGCTAACGGGTACG | 2.43 | 2.19 | -0.0156 | 1.67 | 0.114 | 2.71 | 0.952 | 1.4 | -0.0509 | 0.754 | 1.74 | 1.49 | -0.568 | -0.567 | 1.32 | 1.25 | -0.432 | 2.23 | -0.0849 | 3.8 |
| TCTCGGAGGACACGAAGGACAGAGCTTTCCAGAG | 0.358 | -0.306 | -0.452 | -0.355 | -1.07 | -0.0833 | 0.271 | 0.836 | 2.13 | 1.3 | 1.14 | 0.0636 | -0.366 | -1.09 | -0.347 | -0.352 | -0.367 | 0.0176 | -1.01 | 1.54 |
| ATCTCTAGGAAACAAGTTCAGTGAAAGAGAGGAC | 0.431 | 0.902 | 0.383 | 0.587 | 0.528 | 0.467 | 0.409 | 0.0222 | 0.37 | -0.00536 | -0.477 | 0.373 | 0.113 | 0.509 | 0.901 | 1.24 | 1.82 | 0.58 | 0.878 | 1.17 |
